Only a selection was taken, and hits are over-represented in it overall.
Tb PYK inh = blocks Trypanosoma brucei pyruvate kinase; Q57TT1; TbPYK enzyme, Kinase-Glo Plus ATP luminescence, 45 min; Potency, µM (titrated, usually from 76.8 µM), most hits filed as inhibitors; 410,000 compounds, 0.12% hits; AID 624173; note: nearly all actives have a fitted effect of over 50% in size
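TbPYK + substrate in 50 mM TEA pH 7.2, 100 mM KCl, 10 mM MgCl2, 0.05% BSA, 0.01% Tween-20; cpd pinned; ADP 130 uM final; 45 min RT; Kinase-Glo Plus 10 min; luminescence endpoint.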
RE007 growth inh = less growth of the S. pombe RE007 Vpr strain | S. pombe RE007 Vpr strain, BacTiter-Glo ATP luminescence, 24 h | Potency, µM (top dose mostly 92.2 µM), most hits filed as inhibitors | 360,000 compounds, 0.21% hits; active = well fitted falling curve with a large enough effect; inconclusive = small, poorly fitted or top-dose-only effect; inactive = no such curve, though single readings can be large or run the other way; note: nearly all actives have a fitted effect of over 50% in size
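Fission yeast strain RE007, carrying one chromosomally integrated HIV-1 vpr copy, was seeded at OD 0.01 in PMG+AL medium with 23 nL pinned compound. After 24 h at 30 °C and 99% humidity, viability was read by BacTiter-Glo luminescence.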
Cycloheximide cs = counter-screen hit for Shiga toxin inhibitors, cycloheximide | 300,000 compounds, 12% hits | AID 2314 | cell reporter, cycloheximide protein synthesis inhibition counterscreen | max response, %; in the data active = max response mostly above about 13%, no sharp cut-off; inactive = mostly below about 14%; note: read at 38.3 µM for the half of the compounds with a filed dose
Shiga inhibitor = inhibitors of Shiga toxin in Vero cells; Vero cells, Shiga toxin protein synthesis inhibition reporter; inhibition, % at 38.7 µM; 290,000 compounds, 9.2% hits; in the data active = inhibition mostly above about 28%, no sharp cut-off; inactive = mostly below about 43%
FBPA Giardia inh = inhibitors of Giardia lamblia fructose-1,6-bisphosphate aldolase. A8B2U2. purified Giardia FBPA. Potency, µM (highest dose often 59.6 µM), hits mostly inhibitors. 290,000 compounds, 0.71% hits. AID 2451; note: nearly all actives have a fitted effect of over 55% in size
Target sequence (A8B2U2 whole entry, looked up): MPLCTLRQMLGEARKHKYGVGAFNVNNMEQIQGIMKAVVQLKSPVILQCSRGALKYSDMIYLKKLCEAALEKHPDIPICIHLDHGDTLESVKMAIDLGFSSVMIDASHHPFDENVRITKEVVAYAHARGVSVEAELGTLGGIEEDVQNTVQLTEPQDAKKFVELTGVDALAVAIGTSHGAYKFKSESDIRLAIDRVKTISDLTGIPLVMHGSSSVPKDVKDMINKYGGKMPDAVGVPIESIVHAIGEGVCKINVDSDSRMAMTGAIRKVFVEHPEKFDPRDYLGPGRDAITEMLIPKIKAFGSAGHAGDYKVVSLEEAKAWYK
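40 nM FBPA preincubated 10 min at RT with compound (up to 57.5 uM final), then substrate plus GAPDH/TPI/NAD/arsenate coupling and diaphorase/resazurin added. Fluorescence read after 20 min at RT, 525/598 nm.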
LmPK inh = LmPK (Leishmania mexicana) enzyme inhibition. Potency, µM (doses to about 57.5 µM), most hits filed as inhibitors. 290,000 compounds, 0.37% hits. purified LmPK, Kinase-Glo ATP luminescence, 1 h. Q27686
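In 50 mM imidazole pH 7.2 with 7 mM MgCl2, LmPK (0.1 nM) turned over PEP (0.5 mM) and ADP (0.1 mM) for 1 h at room temperature. Luciferase read-out of ATP.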
Large screens that a line does not name were inactive. Unless noted, calls come from the whole dose curve; as a rule, active = well fitted curve in the direction sought with a large enough effect; inconclusive = small, poorly fitted or top-dose-only effect, or another doubt; inactive = no such curve, though single readings can be large; an effect the other way counts as inactive or inconclusive.

Oc1nc(Nc2ccccc2)sc1/C=C1\C=Nc2ccccc21	Cycloheximide cs 48.6, Shiga inhibitor 63.7
CCCN(CCC)C(=O)C1CCCN(c2ncnc3onc(-c4ccc(F)cc4)c23)C1 (configuration not stated)	none (no result: RE007 growth inh, Cycloheximide cs, Shiga inhibitor, FBPA Giardia inh, LmPK inh)
CCOC(=O)c1sc2nc3c(cc2c1N)COC(C(C)C)C3 (configuration not stated)	Cycloheximide cs 56.9, Shiga inhibitor 157.5
O=C(NC1CCCC1)C(c1ccncc1)N(C(=O)c1csnn1)c1ccc(F)cc1 (configuration not stated)	none
CC(=O)NNc1ncnc2ccccc12	none
COc1ccc(N2C(=O)CC(N3CCN(c4cccc(Cl)c4)CC3)C2=O)cc1 (configuration not stated)	none
O=C(CCc1nnc(CCCCc2ccccc2)o1)NCc1cc(F)ccc1F	none
O=C(c1ccccc1F)N(Cc1ccc(F)cc1)C1CCS(=O)(=O)C1 (configuration not stated)	none
CCCc1ccc(OC(=O)c2cccs2)cc1	none
O=C(NCc1ccccc1Br)c1ccc(-n2cnc3cccnc32)cc1	none (no result: RE007 growth inh, Cycloheximide cs, Shiga inhibitor, FBPA Giardia inh, LmPK inh)
COc1cccc(C(=O)Nc2sc3c(c2C(=O)O)CCCC3)c1	Cycloheximide cs 37, Shiga inhibitor 104
Cc1oc(C(C)(C)C)cc1C(=O)Nc1cccc(C(=O)O)c1	Cycloheximide cs 37, Shiga inhibitor 80
Cc1ccc(C2(C)NC(=O)N(CC(=O)Nc3ccc(-c4nc5ccc(C)cc5s4)cc3)C2=O)cc1 (configuration not stated)	Cycloheximide cs 54, Shiga inhibitor 85
COc1ccc(/C=C(\C#N)C(=O)NCC2CCCO2)cc1OC (configuration not stated)	none
COc1ccc(C(=O)Cn2nnc(-c3ccccc3NC(=O)C3CC3)n2)cc1	Cycloheximide cs 18.1
CC(=O)NC1=NN(C(C)=O)C(c2ccc(C(C)C)cc2)S1 (configuration not stated)	Cycloheximide cs 15.6
O=c1cccccc1NCc1ccccc1	Cycloheximide cs 26.1, FBPA Giardia inh 8.89µM (no result: Tb PYK inh)
NC(=O)C1=C[C@H](c2ccccc2)C[C@H](OCc2ccc(CO)cc2)O1	Cycloheximide cs 36, Shiga inhibitor 27, FBPA Giardia inh inconclusive
FC(F)(F)c1cc(-c2ccccc2)nc(N2CCOCC2)n1	none
CCS(=O)(=O)NCc1csc(-c2ccccc2)n1	Cycloheximide cs 15
COc1ccc(-c2cc(C(=O)NN)[nH]n2)cc1OC	none
CCc1ccccc1NC(=O)c1ccc2c(c1)CCCN2S(C)(=O)=O	none (no result: RE007 growth inh, Cycloheximide cs, Shiga inhibitor, FBPA Giardia inh, LmPK inh)
CC(=O)Nc1ccc(-c2csc(Nc3ncccn3)n2)cc1	Cycloheximide cs 33, Shiga inhibitor 81
COc1ccccc1CNC(=O)CSc1ccccc1	Cycloheximide cs 19, Shiga inhibitor 50
CC(/C=N/NC(=O)c1ccncc1)=C\c1ccc(C(C)C)cc1	Cycloheximide cs 52, Shiga inhibitor 128
Cc1cccc(-n2ncc3c(NCc4cccs4)ncnc32)c1	Cycloheximide cs 23, Shiga inhibitor 114
COc1ccc(CCNC(=O)Cn2cc(S(=O)(=O)Cc3ccccc3Cl)c3ccccc32)cc1OC	none (no result: RE007 growth inh, Cycloheximide cs, Shiga inhibitor, FBPA Giardia inh, LmPK inh)
COc1cc(NC(=O)Cn2c(=O)oc3cc(S(=O)(=O)N4CCCCCC4)ccc32)cc(OC)c1	none (no result: RE007 growth inh, Cycloheximide cs, Shiga inhibitor, FBPA Giardia inh, LmPK inh)
COc1ccc(CNC(=O)C2CCCN(C(=O)Nc3ccc(OC)cc3)C2)cc1 (configuration not stated)	none
O=C(NNC(=O)C1CC2CCC1C2)c1sc2ccccc2c1Cl (configuration not stated)	Cycloheximide cs 54.0, Shiga inhibitor 84.8
CN(C)/C=C(\C#N)C(=O)N/N=C/c1ccccc1	Cycloheximide cs 27.5
CCOC(=O)c1oc2ccc(CNC3CCCCC3)c(Cl)c2c1C	none
COc1cccc(NC2=CC(c3ccc(C(C)C)cc3)N(c3cccc(OC)c3)C2=O)c1 (configuration not stated)	none (no result: RE007 growth inh, Cycloheximide cs, Shiga inhibitor, FBPA Giardia inh, LmPK inh)
CCOc1ccc(C(=O)N2CC(=O)Nc3ccc(F)cc3C2c2ccc(F)cc2)cc1 (configuration not stated)	none (no result: RE007 growth inh, Cycloheximide cs, Shiga inhibitor, FBPA Giardia inh, LmPK inh)
COCCN1C(=O)CCC1(C)C(=O)Nc1c(C)cccc1C (configuration not stated)	none (no result: Cycloheximide cs, Shiga inhibitor, FBPA Giardia inh, LmPK inh)
CC(=O)Nc1ccc(Nc2ccc([N+](=O)[O-])cn2)cc1	none
Cc1ccc(C(=O)NCCOc2cccc(C)c2)cc1	Cycloheximide cs 37, Shiga inhibitor 83
O=C(Nc1cccc(F)c1)c1c(O)c2ccccc2[nH]c1=O	Cycloheximide cs 23 (no result: Shiga inhibitor)
CC(C)c1ccc(C2=CC(c3ccc(C(C)C)cc3)n3nnnc3N2)cc1 (configuration not stated)	none (no result: RE007 growth inh, Cycloheximide cs, Shiga inhibitor, FBPA Giardia inh, LmPK inh)
CCOc1ccc(S(=O)(=O)Nc2nc3ccccc3nc2Nc2ccc(OC)cc2)cc1	none (no result: RE007 growth inh, Cycloheximide cs, Shiga inhibitor, FBPA Giardia inh, LmPK inh)
CCC(C)(C)NC(=O)COc1ccc(C(=O)c2ccccc2)cc1	Cycloheximide cs 22

Compound activity: PubChem BioAssay, National Center for Advancing Translational Sciences (NCATS)
